Assay results from PubChem BioAssay (NCI).
The panel holds about 83,000 compounds, 20% with a hit somewhere; the sample as a whole holds those more often.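 Single-concentration screen, 48 h exposure, 96-well plates. Endpoint: percent growth. Below 10 = active.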 Values without a mark were called inactive. Activity calls are given as the source filed them.

Assays:
Assay in all cases: NCI-60 one-dose screen, 48 h (100 = growth as untreated, 0 = no growth, -100 = all killed)
Details in all cases: 10 µM unless noted
[1] = test system: T-47D breast
[2] = test system: BT-549 breast
[3] = test system: MDA-MB-435 melanoma
[4] = test system: SW-620 colon
[5] = test system: MCF7 breast
[6] = test system: HCT-116 colon
[7] = test system: HCC-2998 colon
[8] = test system: KM12 colon

| Compound | growth [1] | growth [2] | growth [3] | growth [4] | growth [5] | growth [6] | growth [7] | growth [8] |
| --- | --- | --- | --- | --- | --- | --- | --- | --- |
| CCc1ccc(-c2ccc(Nc3ccccc3)nn2)cc1S(N)(=O)=O | 53.3% | 83.3% | 36.1% | 54.1% | 84.3% | 72.6% | 85.4% | 40.6% |
| N#CC1=C(N)Oc2c(c(N)nn2-c2ccccc2)C1c1ccc(Cl)cc1Cl (stereo not given) | 77.6% | 97.8% | 103% | 100% | 98.3% | 94.4% | 106% | 99.3% |
| CC1(C)NCCC[C@]2(C)[C@H]3CC[C@@H]4[C@H]5[C@H](C(=O)/C=C/c6ccccn6)CC[C@]5(CO)CC[C@@]4(C)[C@]3(C)CC[C@@H]12 | 30.7% | 64.6% | 57.3% | -51% (active) | 20.3% | -7.47% (active) | 47.9% | 25.5% |
| Clc1ccc(Cn2cc(-c3nc4ccc(Br)nc4n3Cc3ccc(Cl)cc3)c3cccnc32)cc1 | 34.7% | 82.4% | 105% | 103% | 57.7% | 84.1% | 96.7% | 95.9% |
| CC1(C)[C@@H](O)CC[C@]2(C)[C@H]3CC[C@@H]4[C@H]5[C@H](C(=O)/C=C/c6ccc(C(F)(F)F)cc6)CC[C@]5(CO)CC[C@@]4(C)[C@]3(C)CC[C@@H]12 | 34.1% | 60% | 42.5% | 44.5% | 32.3% | 15.3% | 77.2% | 68.7% |
| O=S(=O)(NCCNc1cc(-c2cn(-c3ccccc3)nc2-c2cccc(O)c2)ccn1)c1ccc(C(F)(F)F)cc1 | 18.3% | 65.2% | 42.4% | 64.8% | 25.9% | 28.4% | 8.21% (active) | 46.5% |
| C=C1C(=O)O[C@H]2[C@H]1CC/C(COC(=O)NCc1cc3ccccc3[nH]1)=C\CC[C@@]1(C)O[C@@H]21 | -43.1% (active) | -24.2% (active) | 2.87% (active) | -37.8% (active) | 0.667% (active) | -81.9% (active) | 98.3% | 81% |
| Cc1cc(N2CCOCC2)nc(N(CCCNc2ccnc3cc(Cl)ccc23)Cc2ccco2)n1 | 35.3% | 37.8% | -20.1% (active) | 21.4% | 15.5% | 7.37% (active) | 87.9% | 33.3% |
| Cn1cc(-c2csc(-c3cn(CCNC(=O)OC(C)(C)C)c4ccccc34)n2)c2cccnc21 | -1.03% (active) | 67.2% | 74.5% | 92.4% | 39.4% | 81.1% | 95.8% | 59.2% |
| O=C1OC(c2ccc(Cl)c(Cl)c2)=C/C1=C/c1cccc([N+](=O)[O-])c1 | 96.7% | 111% | 104% | 102% | 101% | 86.5% | 103% | 104% |
| C=C(C)[C@@H]1CC[C@]2(C=O)CC[C@]3(C)[C@H](CC[C@@H]4[C@@]5(C)C/C(=C/c6cccnc6)C(=O)C(C)(C)[C@@H]5CC[C@]43C)[C@@H]12 | 31.9% | 75.6% | 95.3% | 76.2% | 40.5% | 43.8% | 99% | 78.3% |
| CCCNc1nc(N(C)O)nc(N(C)O)n1 | 28.2% | 68.5% | 51.2% | 38.1% | 15.6% | 5.06% (active) | 24.5% | 41.5% |
| COC(=O)[C@]12CC[C@@H](C(=O)/C=C/c3cccnc3)[C@@H]1[C@H]1CC[C@@H]3[C@@]4(C)C/C(=C/c5cccnc5)C(=O)C(C)(C)[C@@H]4CC[C@@]3(C)[C@]1(C)CC2 | -43.6% (active) | -92.1% (active) | -69.7% (active) | -67.3% (active) | -54.2% (active) | -87.4% (active) | -55.5% (active) | -75% (active) |
| CN1CCN(CCOc2ccc(-c3cnc4c(-c5cccc(F)c5)cnn4c3)cc2)CC1 | 56.9% | 92.8% | -47.8% (active) | -28.7% (active) | 37.4% | 23.9% | 63.2% | 11.4% |
| COc1ccc(-c2n/c(=C\c3c(O)[nH]c4ccc(OC)cc34)cc3c2=Nc2ccccc2-3)cc1 | 93% | -20.1% (active) | 3.6% (active) | 0.413% (active) | -22.7% (active) | -72.6% (active) | 22.7% | 8.66% (active) |
| CCC1C(=O)COC1=O (stereo not given) | 71.6% | 95.9% | 103% | 98% | 94.8% | 85.8% | 107% | 101% |
| COc1ccc(-c2cc(/C=C/C(=O)c3ccc(N)cc3)[nH]n2)cc1 | 21% | 9.81% (active) | 14.7% | -38.1% (active) | 18.4% | 8.45% (active) | 35.4% | 3.29% (active) |
| COc1cc(/C=C2\C(=O)N(CC(O)COc3cc(O)c4c(=O)cc(-c5ccccc5)oc4c3)c3ccccc32)cc(OC)c1O (stereo not given) | 58.2% | 96.7% | 54.7% | 89.9% | 32.8% | 78.4% | 99.7% | 82% |
| CCc1nnc(NC(=O)c2ccoc2COc2ccccc2)s1 | 45.7% | 51.2% | -26.1% (active) | 24% | 24% | 30.6% | 69% | 31.6% |
| CC(=O)O[C@H]1CC[C@@]2(C)[C@@H](CC[C@@H]3[C@@H]2CC(=O)[C@@]2(C)[C@H]3C[C@@H](C3CCCC3=O)[C@@H]2C(C)=O)C1 (stereo not given in full) | 91.1% | 103% | 118% | 111% | 98.2% | 90.1% | 107% | 106% |
| Brc1ccc2[nH]cc(-c3nc(-c4c[nH]c5ncccc45)cs3)c2c1 | 59.8% | 58.7% | 40.6% | 6.36% (active) | 32.3% | 17.5% | 60.2% | 21.3% |
| COc1ccccc1-n1cnc(N)c1C(=O)c1cc(OC)c(OC)c(OC)c1 | 49.8% | 47.1% | -15% (active) | 23.7% | 12.4% | 24.5% | 61.7% | 16.1% |
| O=C1C(=O)N(CCCCn2cc(-c3ccccc3)nn2)c2ccccc21 | 93.4% | 96.7% | 108% | 104% | 94.9% | 101% | 117% | 104% |
| CCCCCC1CCCCN1C(=O)OCC (stereo not given) | 92.4% | 98.1% | 115% | 105% | 99.3% | 93.6% | 94.4% | 110% |
| C=CC(=O)N[C@H](Cc1ccc(-c2cc(Cl)cc(Cl)c2)cc1)[C@H](O)[C@@H](O)C(=O)O | 90% | 87.4% | 102% | 98.1% | 87% | 75.5% | 109% | 99.3% |
| Cc1cc2nc3c4cc(N)ccc4n(CCN(C)C)c3nc2cc1C | 16.1% | 45% | 14.6% | 7.31% (active) | -19.6% (active) | 5.51% (active) | 17% | 17.4% |
| CC(=O)c1c(C)[nH]c(-c2nc3ccc(N4CCN(C)CC4)cc3[nH]2)c1-c1ccc2c(c1)OCCO2 | 37.7% | 63% | 34.9% | 59.7% | 10.5% | 32.1% | 45% | 48.9% |
| COc1cc(-c2cc3ncccc3c3nc(OCCN(C)C)c4cccnc4c23)cc(OC)c1OC | 37% | 41.6% | 18.1% | 17.4% | 3.86% (active) | -21.8% (active) | 17.1% | 18.7% |
| COc1ccc2c(c1)C(Br)=C(CCO)C2c1ccccc1 (stereo not given) | 54.3% | 87.7% | 91.8% | 73.2% | 58.8% | 57.3% | 49.3% | 42.8% |
| COc1cc2c(cc1-c1c(C)noc1C)ncc1nc(C3CCCCC3)n([C@@H](C)COC(F)F)c12 | 25% | 52.9% | 28.2% | 59.2% | 12.1% | 24.8% | 50.5% | 35.9% |
